# Results: PubChem BioAssay AID652104 (National Center for Advancing Translational Sciences (NCATS), 2013)
# In all, about 410,000 compounds went through this assay and about 7,200 (1.8%) were called active. Roughly 7% stayed inconclusive and do not appear here. The list comes from a sample in which actives are over-represented; it also holds similar structures and randomly drawn compounds. Entries that show only a call come without a potency. Values without a mark were called inactive. Calls come from the whole dose curve; as a rule, active = well fitted activation curve with a large enough effect; inconclusive = small, poorly fitted or top-dose-only effect, or another doubt; inactive = no such curve, though single readings can be large or run the other way.
# Test: qHTS of TDP-43 Inhibitors; note: nearly all actives have a fitted effect of over 50% in size
# Settings: TDP-43 expressing yeast growth rescue, BacTiter-Glo, 24 h; series mostly up to 46.1 µM
# Summary of the method: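 Yeast cells expressing TDP-43 under galactose induction are exposed to compounds for 24 hr at 30 deg C. BacTiter-Glo luminescence measures growth, so protective compounds score as activators.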
# Potency is the fitted concentration of half-maximal effect.
SMILES,Potency,growth rescue (activation)
c1ccc(Nc2n[nH]nc2-c2ccccc2)cc1,12.6 µM (active),
Cc1cc([N+](=O)[O-])c(N2CCC[C@@H]2C(=O)O)c([N+](=O)[O-])c1,inactive,
CCn1nccc1C(=O)Nc1ccc(S(=O)(=O)NC23CC4CC(CC(C4)C2)C3)cc1,inactive,
CCOc1ccc(-c2ccc(SCC(=O)N3CCOCC3)nn2)cc1,inactive,
C=CCOc1ccc(/C=N/NC(=O)C(C)Sc2ccccn2)cc1OCC (stereo not given),inactive,
CCOc1ccccc1CNCc1c(C(=O)O)c(C)n(Cc2ccc(C)cc2)c1C,inactive,
CCOC(=O)c1ccc(N2C(=O)CC(Sc3nc(O)c(CC)c(=O)[nH]3)C2=O)cc1 (stereo not given),inactive,
CCCN(CCC)CCCNC(=O)Cn1cc2c(n1)-c1c(oc(C(=O)N3CCCC3)c1C)CC2,inactive,
COc1ccc(NC(C)=O)cc1NC(=O)CN1CCN(c2ccc(F)cc2)CC1,inactive,
COc1ccc(CNc2nc(-c3ccc(Cl)cc3)cc(C(F)(F)F)n2)cc1,inactive,
CCOc1ccc(NC(=O)CN(Cc2ccccc2)S(=O)(=O)c2ccc(Cl)cc2)cc1,inactive,
CCOc1cccc(CC(=O)N2CCc3c([nH]c4ccccc34)C2c2ccc(OC)cc2)c1OCC (stereo not given),inactive,
CCc1ccccc1NC(=O)CSc1nnc(-c2ccccc2)c(-c2ccccc2)n1,inactive,
COc1ccc(NC(=O)c2cc([N+](=O)[O-])ccc2NC(=O)CNC2CCCCC2C)c(OC)c1 (stereo not given),inactive,
Cc1nc2nc(SCC(=O)N(Cc3ccccc3)C(C)C)nn2c(C)c1Cc1ccccc1Cl,inactive,
Brc1ccc(C2=CC(c3ccco3)n3ncnc3N2)cc1 (stereo not given),12.6 µM (active),
COc1ccc(-c2onc(C)c2C)cc1S(=O)(=O)NCCc1ccccc1,15.8 µM (active),
COC(=O)c1ccccc1NC(=O)CSc1n[nH]c(-c2ccncc2)n1,inactive,
CCOC(=O)C(=Cc1ccccc1)C(=O)c1ccccc1,6.31 µM (active),
O=C(CSc1ccc2nnc(-c3ccccc3)n2n1)N1CCCc2ccccc21,inactive,
CCCN1CCN(CCCNC(=O)c2cnn(-c3ccc(C)cc3)c2-n2cccc2)CC1,inactive,
Cc1ccccc1Cn1c(C)c(C(=O)NCc2cccc(C(F)(F)F)c2)sc1=O,inactive,
O=C(O)c1ccc(CSc2nc3cccnc3n2Cc2cccc(F)c2)cc1,inactive,
Cc1c(CCNC(=O)c2ccc(C(F)(F)F)cc2)sc2nc(-c3ccc(F)cc3)nn12,inactive,
COc1ccc(CNC(=O)C2CC(c3ccc(C(F)(F)F)cc3)=NO2)cc1 (stereo not given),inactive,

SMILES,Potency,growth rescue (activation)
O=C(NCc1ccc(F)cc1)c1ccc(Cn2c(SCc3ccc(F)cc3)nc3cccnc32)cc1,inactive,
COc1cccc(C(=O)NCc2ccc3c(c2)CCN3C(=O)c2ccncc2)c1,inactive,
COc1ccc(C2=NN(C(C)=O)C(c3ccccc3)C2)cc1 (stereo not given),14.1 µM (active),
O=C(COC(=O)COc1cccc(F)c1)NCC1CCCCC1,inactive,
CCC(=O)N1N=C(c2ccc(OC)cc2)CC1c1cn(-c2ccccc2)nc1-c1cccs1 (stereo not given),inactive,
COc1ccc2oc(C(=O)NCc3ccco3)c(C)c2c1,12.6 µM (active),
CCc1ccc2oc(-c3ccc(C)c(NC(=O)/C=C/c4ccco4)c3)nc2c1,inactive,
O=C(COc1ccccc1)Nc1nonc1NC(=O)COc1ccccc1,inactive,
Cc1ccc(NC(=O)CN2C(=O)CC(C)Sc3ccccc32)c(C)c1 (stereo not given),17.8 µM (active),
CCN(C(=O)CSc1nnc(C)n2c1cc1occc12)c1ccccc1,inactive,
COc1ccc(C2=NC(c3ccncc3)=Nc3ccc(Br)cc3N2)cc1,inactive,
CCCCCn1c(=O)[nH]c2cc(C(=O)Nc3cc(C)cc(C)c3)ccc2c1=O,inactive,
CCc1cccc(NC(=O)Cn2nc(CC)n3c(cc4cc(C)ccc43)c2=O)c1,inactive,
COc1ccc(Cl)cc1NC(=O)COC(=O)C(CC(C)C)N1C(=O)C2CC=CCC2C1=O (stereo not given),inactive,
C=Cc1ccc(Cn2c(C(=O)OC)cc3sc(C)cc32)cc1,inactive,
O=C(COC(=O)CSc1nnc(-c2ccc(Cl)cc2)o1)Nc1cc(Cl)cc(Cl)c1,inactive,
O=C(NC1CCCCC1)c1ccc(Cn2c(SCc3ccccc3)nc3cccnc32)cc1,inactive,
COc1ccccc1OCCC(=O)OCC(=O)NC(=O)NC(C)(C)C,inactive,
Cc1cc2c(cc1C)C(c1cccc(OC(C)C)c1)CC(=O)N2 (stereo not given),inactive,
O=C(Nc1cccc(F)c1)NC1CCCc2ccccc21 (stereo not given),12.6 µM (active),
CCCCCC(=O)Nc1ccc(-c2cn3cccnc3n2)cc1,inactive,
CC1CCN(c2nc3ccc(C(=O)N4CCN(c5ccccc5)CC4)cc3s2)CC1,inactive,
Cc1ccc(OCCSc2nc(-c3cccs3)nc3cc(=O)[nH]n23)cc1Cl,inactive,
CCn1c(SCC(=O)Nc2ccc3c(c2)OCCO3)nc2c(c1=O)SC(C)C2 (stereo not given),inactive,
O=C(Nc1cccc(C(=O)O)c1)/C(=C\c1ccccc1)NC(=O)c1ccc(Br)o1,inactive,

SMILES,Potency,growth rescue (activation)
CCOc1cc(/C=N/Nc2cc(C)nc3ccc(C)cc23)ccc1O,15.8 µM (active),
COc1cccc(Cn2c(CNS(=O)(=O)c3ccc(Cl)s3)nc3cccnc32)c1,inactive,
Cc1nc(N)sc1-c1ccccc1,inactive,
Cc1cc(C)c(-c2n[nH]c3c2C(c2ccccc2F)N(CCO)C3=O)c(O)c1 (stereo not given),inactive,
COc1ccc(-c2nc3cnccn3c2NC(C)(C)CC(C)(C)C)cc1O,inactive,
O=C1C(=O)N(CC2COc3ccccc3O2)c2ccccc21 (stereo not given),28.2 µM (active),
Cc1ccc(NC(=O)CN2C(=O)C(c3ccc(F)cc3)=NC23CCCCCC3)c(C)c1,inactive,
O=C(c1cnn(-c2ccc(F)cc2)c1-n1cccc1)N1CCN(c2ccc(F)cc2)CC1,25.1 µM (active),
COc1ccc(CNC(=O)c2ccc3oc(C(C)C)nc3c2)cc1,inactive,
CCC(C(=O)Nc1cccc(Cl)c1C)n1nc(-c2ccc(C)cc2)ccc1=O (stereo not given),inactive,
O=C(CN1C(=O)COc2ccc(S(=O)(=O)N3CCOCC3)cc21)N1CCN(c2cccc(Cl)c2)CC1,inactive,
Cc1oc2cc([N+](=O)[O-])c(O)c([N+](=O)[O-])c2c1C(=O)c1ccc(Br)cc1,,-43.2% [at 9.22 µM]
CCOc1cc(C(=O)Nc2nnc3n2CCS3)cc(OCC)c1OCC,inactive,
COc1ccc(CCNC(=O)c2ccc3c(c2)sc2nc(-c4ccc(C)cc4)cn23)cc1OC,inactive,
CC1CN(C(=O)N2CCC(C(=O)NCc3ccco3)CC2)c2cc(Cl)ccc2O1 (stereo not given),inactive,
CCc1ccc(C2C(C(=O)Nc3ccccc3)=C(C)Nc3c(C(=O)Nc4ccc(C)cc4)cnn32)cc1 (stereo not given),inactive,
CC(=O)Nc1ccc(NC(=O)COc2ccccc2C(=O)Nc2cccc(Cl)c2Cl)cc1,inactive,
CCOC(=O)C1CCCN(C(=O)C2CCN(c3nnc(-n4cccc4)s3)CC2)C1 (stereo not given),inactive,
Cc1ccc(-c2nc(CSCC(=O)NC3CCN(Cc4ccccc4)CC3)c(C)o2)cc1,inactive,
CSc1ccccc1NC(=O)CCS(=O)(=O)c1nc(-c2cccs2)cc(C(F)(F)F)n1,inactive,
COc1ccc(S(=O)(=O)Nc2cc3c(C(=O)OC(C)C)c(C)oc3c3ccccc23)cc1,inactive,
CC(=O)c1ccc(NC(=O)c2nc3nc(C)cc(C(F)F)n3n2)cc1,inactive,
COc1ccc(Nc2ncc(C(=O)N3CCN(c4ccccc4OC)CC3)c3ccccc23)cc1,inactive,
COc1ccc(Cl)cc1NC(=O)CSc1nc(=O)[nH]c2c1CCCC2,inactive,
COc1cc(NC(=O)c2noc3c2CSc2ccccc2-3)cc(OC)c1OC,inactive,

SMILES,Potency,growth rescue (activation)
Cc1cccc(N2CCN(C(=O)c3oc(=O)c4ccccc4c3-c3ccccc3)CC2)c1C,inactive,
CCn1cc(C(=O)N2CCN(c3cc(Cl)ccc3C)CC2)c(=O)c2cc(S(=O)(=O)N3CCCC3)ccc21,inactive,
N/C(=N\OC(=O)CCc1ccccc1)c1cccnc1,inactive,
CCc1ccc(NC(=O)c2sc3nc4c(cc3c2N)CN(CC)CC4)cc1,inactive,
COc1ccccc1-c1noc(-c2ccc(NCc3ccccc3)c([N+](=O)[O-])c2)n1,inactive,
COc1ccc(-c2onc(C)c2C)cc1S(=O)(=O)NCC1CCN(Cc2cccc(F)c2)CC1,inactive,
Cc1ccc(-c2nc(Cn3c(=O)cc(-c4ccccc4)c4c(C)nn(C)c43)c(C)o2)cc1,inactive,
O=C(Oc1ccc(Br)cc1C(=S)N1CCOCC1)c1cccc([N+](=O)[O-])c1,inactive,
COc1ccc(NC(=O)N2CCCn3nc(C)cc32)cc1OC,inactive,
COc1ccc(-c2cc3nc(C)c(CCC(=O)NC(C)CCc4ccco4)c(C)n3n2)c(OC)c1 (stereo not given),17.8 µM (active),
CC(N=Cc1nc(-c2ccccc2)oc1O)c1ccccc1 (stereo not given),12.6 µM (active),
O=C1C2C3C=CC(C3)C2C(=O)N1c1ccc(S(=O)(=O)Nc2nccs2)cc1 (stereo not given),inactive,
CCc1cccc(C)c1Nc1c(-c2ccc(N(C)C)cc2)nc2ncccn12,inactive,
Cc1ccccc1OCC(=O)Nc1ccc(N2CCN(C(=O)C(C)C)CC2)c(Cl)c1,25.1 µM (active),
CCCN1C(=O)C(O)(CC(=O)c2ccc(CC)cc2)c2cc(Br)ccc21 (stereo not given),25.1 µM (active),
COc1cccc(CNC(=O)c2ccc3c(c2)sc2nc(-c4cccc(OC)c4)cn23)c1,inactive,
CSCc1cc(N2CCOCC2)nc(SCc2ccc(Cl)cc2Cl)n1,22.4 µM (active),
CCc1ccccc1OCCSc1nc(-c2cccs2)nc2cc(=O)[nH]n12,inactive,
COc1ccc2c(CNCCc3ccccc3C)c(C(=O)O)n(Cc3ccccc3C)c2c1,inactive,
Cc1ccc(Cc2c(-c3ccco3)nc3ccc(Cl)cn23)cc1,6.31 µM (active),
CCC(=O)N1CCc2cc(Br)cc(S(=O)(=O)CCC(=O)NCCc3ccc(OC)c(OC)c3)c21,inactive,
CC(C)C1C(=O)N(Cc2cn(CCC3OCCO3)nn2)CCS(=O)(=O)N1Cc1ccc(-c2ccccc2C(F)(F)F)cc1 (stereo not given),35.5 µM (active),
COc1ccccc1CNC(=O)c1cc(-c2cc(Cl)ccc2C)n[nH]1,inactive,
COc1cccc(-c2nnc(NC(=O)c3ccc(S(=O)(=O)N(CC(C)C)CC(C)C)cc3)o2)c1,inactive,
CCN1CCN(C2CCCCC2NS(=O)(=O)c2ccc(Cl)cc2)CC1 (stereo not given),inactive,
